# In PubChem BioAssay (NCATS):
# Records with an inconclusive call do not appear. A call without a number means that no potency is given here. The source made the active and inactive calls. Calls come from the whole dose curve; as a rule, active = well fitted curve in the direction sought with a large enough effect; inconclusive = small, poorly fitted or top-dose-only effect, or another doubt; inactive = no such curve, though single readings can be large; an effect the other way counts as inactive or inconclusive.
# Experiments:
# [1] = P-glycoprotein substrates identified in KB-8-5-11 adenocarcinoma cell line, qHTS therapeutic library screen (AID 1346987); note: nearly all actives have a fitted effect of over 65% in size
# Outline: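 KB-8-5-11: colchicine-selected sub-line of KB-3-1 over-expressing P-gp; assay medium lacked colchicine. 72 h drug exposure at 37 degree C, CellTiter-Glo.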
# [2] = P-glycoprotein substrates identified in KB-3-1 adenocarcinoma cell line, qHTS therapeutic library screen (AID 1346986); note: nearly all actives have a fitted effect of over 60% in size
# Outline: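 KB-3-1 parental cells and P-gp-overexpressing KB-8-5-11 (colchicine omitted during assay) plated at 500 cells/well, dosed in dose-response, incubated 72 h at 37 degree C. CellTiter-Glo luminescence read; KB-8-5-11 also tested with tariquidar.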
# [3] = test system: Zika virus NS2B-NS3 protease (unlinked complex); experiment: Primary screen GU Rhodamine qHTS for Zika virus inhibitors: Unlinked NS2B-NS3 protease assay (AID 1347159); note: nearly all actives have a fitted effect of over 60% in size; note: potency is the fitted concentration of half-maximal effect
# Outline: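 A qHTS format was used, with compound concentrations ranging up to 114 microM. Each compound was preincubated with 25 nM NS2B-NS3 protease, and the substrate was then added at 1.5 microM. Curves were fitted with a 4-parameter Hill model.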
# [4] = test system: Zika virus NS2B-NS3 protease (linked construct); experiment: Primary screen NINDS Rhodamine qHTS for Zika virus inhibitors (AID 1347160); note: nearly all actives have a fitted effect of over 55% in size; note: potency is the fitted concentration of half-maximal effect
# Outline: (§1)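 Kinetic fluorescence (Ex 480 nm, Em 540 nm) over 15 min with 1.5 microM Rhodamine110 peptide and 25 nM linked protease.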
# [5] = test system: Zika virus NS2B-NS3 protease (unlinked complex); experiment: Confirmatory screen GU AMC qHTS for Zika virus inhibitors (AID 1347153); note: nearly all actives have a fitted effect of over 70% in size;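 for potency: enzyme at 25 nM with substrate at 10 µM below its Km of 18.3 µM; potency is the fitted concentration of half-maximal effect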
# Outline: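 Fluorescence change (ex 340/em 450 nm) over 15 min, ~20% substrate conversion, normalized to no-inhibitor and no-enzyme controls, then Hill-fitted. Unlinked protease at 25 nM; AMC peptide 10 µM.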
# [6] = Confirmatory screen GU Rhodamine qHTS for Zika virus inhibitors qHTS (AID 1347157); note: potency is the fitted concentration of half-maximal effect; nearly all actives have a fitted effect of over 70% in size
# Outline: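 Enzyme 25 nM in Tris-HCl pH 8.0 + 0.01% Tween 20; compounds up to 114 microM, 15 min RT dark; + Rhod110 substrate 1.5 microM; read t0 and 15 min; delta fluorescence → % inhibition → 4-parameter Hill fit.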
# [7] = ZIKV-mCherry secondary qHTS for Zika virus inhibitors (AID 1347158); note: top concentration of the series differs between compounds
# Outline: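 Vero cells, 5,000/well, plated overnight at 37 °C, then compound added and infected with recombinant ZIKV-mCherry at MOI 1 for 48-72 h. PFA-fixed, Hoechst nuclear stain, high-content imaging; cells with mCherry intensity above 450 RFU scored infected, reported as percent infection.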
# [8] = Confirmatory screen NINDS Rhodamine qHTS for Zika virus inhibitors (AID 1347161); note: potency is the fitted concentration of half-maximal effect; nearly all actives have a fitted effect of over 60% in size
# Outline: as §1
# [9] = test system: Zika virus NS2B-NS3 protease (linked); experiment: 384 well plate NINDS AMC confirmatory qHTS for Zika virus inhibitors (AID 1347163); note: potency is the fitted concentration of half-maximal effect; nearly all actives have a fitted effect of over 50% in size
# Outline: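 Linked protease 5/30/60 nM final; cpds up to 1 mM final, ~15 min preinc. Substrate Ac-VKTGKR-AMC 30 microM final. RT, dark, 25 min; FI ex 355/em 460; normalized to no-enzyme/no-inhibitor ctrls.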
# [10] = test system: Zika virus NS2B-NS3 protease (linked construct); experiment: 384 well plate NINDS Rhodamine confirmatory qHTS for Zika virus inhibitors (AID 1347164);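 note: fluorescence from protease cleavage of Ac-LKRR-rhodamine 110 substrate; nearly all actives have a fitted effect of over 65% in size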; note: potency is the fitted concentration of half-maximal effect
# Outline: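 Enzyme (final 5/30/60 nM) + cpd (DMSO), ~15 min; add Ac-LKRR-Rd 10 microM final; 25 min RT, dark; FI ex 485/em 538; normalized to no-enzyme, no-inhibitor ctrls; aprotinin intraplate ctrl.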
# [11] = Vero cells viability qHTS for Zika virus inhibitors (AID 1347167)
# Outline: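 Counter-screen for cytotoxicity of hits from NS2B-NS3 protease qHTS. Overnight-attached cells (2.5 x 10^5 cells/mL, DMEM/4% FBS) were dosed in titration, incubated 24 to 48 hours, then assayed by CellTiter Glo.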
# [12] = test system: Zika virus NS2B-NS3 protease (linked construct); experiment: Confirmatory screen NINDS AMC qHTS for Zika virus inhibitors (AID 1347152); note: potency is the fitted concentration of half-maximal effect; nearly all actives have a fitted effect of over 70% in size
# Outline: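 Enzyme (1 nM, linked construct) was preincubated with compound for 15 minutes at room temperature in 10 mM Tris-HCl pH 8.0 with 0.01% Tween 20. Bz-Nle-Lys-Arg-Arg-AMC was then added to 10 microM, and AMC fluorescence was recorded immediately and after 15 minutes.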
smiles,measurement,setting,value
O=C(OC[C@H]1O[C@@H](Oc2ccccc2COC(=O)C2(O)C=CCCC2O)[C@H](O)[C@@H](O)[C@@H]1O)c1ccccc1 (some centres not stated),Potency,[1],inactive
CC1(O)CC(O)C2C(C(=O)O)=COC(OC3OC(CO)C(O)C(O)C3OC(=O)/C=C/c3ccc(O)cc3)C21 (configuration not stated),Potency,[1],inactive
COc1ccc(S(=O)(=O)Nc2nc(-c3cccc([N+](=O)[O-])c3)cs2)cc1OC,Potency,[1],inactive
C=CC(C)(O)CC/C=C(\C)C(=O)O[C@@H]1[C@@H](O)[C@H](OC(C)(C=C)CC/C=C(\C)C(=O)O)O[C@H](CO)[C@H]1OC(=O)/C(C)=C/CCC(C)(O)C=C (some centres not stated),Potency,[2],inactive
same,Potency,[3],inactive
same,Potency,[4],inactive
C/C(=C\CC[C@H](CO)[C@@H]1CC[C@]2(C)C3=C(CC[C@@]12C)[C@@]1(C)CCC(=O)C(C)(C)C1CC3)C(=O)O (some centres not stated),Potency,[1],inactive
CCC/C=C/C=C/C1CC(O)C(O)C(=O)C1CO (configuration not stated),Potency,[2],inactive
same,Potency,[1],inactive
same,Potency,[4],inactive
O=C(NCC(=O)N1CCCC1)Nc1ccc2ccccc2c1,Potency,[2],inactive
same,Potency,[3],inactive
same,Potency,[4],inactive
O=C(O)c1ccc(NC(=O)[C@H](CC2CCCC2)n2cnc(C(F)(F)F)c2)nc1,Potency,[2],inactive
same,Potency,[3],inactive
same,Potency,[4],inactive
C[C@H]1CC[C@@]2(OC1)O[C@H]1CC3C4CC[C@H]5C[C@@H](O)CC[C@]5(C)C4CC(=O)[C@]3(C)[C@H]1[C@@H]2C (some centres not stated),Potency,[2],inactive
same,Potency,[1],inactive
same,Potency,[4],inactive
O=C(OCc1ccccc1O[C@@H]1O[C@H](CO)[C@@H](O)[C@H](O)[C@H]1O)C1(O)C=CCCC1O (some centres not stated),Potency,[1],inactive
COc1ccc(C2(O)c3c(ccc4c3OC(C)(CCC=C(C)C)C=C4)NC(=O)C2OC)cc1 (configuration not stated),Potency,[1],inactive
CCOC(=O)C1=C(N)Oc2ccc(Cl)cc2C1C(C#N)C(=O)OCC (configuration not stated),Potency,[2],inactive
same,Potency,[4],inactive
C=C1C(=O)O[C@@H]2CC(C)=C([C@@H](C)CCCOC(C)=O)[C@@H](O)[C@H]12,Potency,[1],inactive
Nc1ncnc2c1c(COc1cccc(Cl)c1)nn2C1CCOCC1,Potency,[2],inactive
same,Potency,[3],inactive
same,Potency,[4],inactive
C[C@@H]1CC2OC(=O)C3=C2C(CCC3O)[C@@]12C[C@@H](c1ccoc1)OC2=O (some centres not stated),Potency,[2],inactive
same,Potency,[3],inactive
same,Potency,[4],inactive
Cc1ccccc1NC(=O)Nc1ccc(CN2C(=O)N([C@@H](CC(C)C)C(=O)N[C@@H](CC(=O)O)c3ccccc3)C(=O)C2(C)C)cc1,Potency,[2],inactive
same,Potency,[5],inactive
same,Potency,[6],35 µM (active)
same,Potency,[7],inactive
same,Potency,[3],31.6 µM (active)
same,Potency,[4],7.08 µM (active)
same,Potency,[8],27.8 µM (active)
same,Potency,[9],10 µM (active)
same,Potency,[10],inactive
same,outcome,[11],inactive
Cc1nnc(-c2ccc3occ(-c4ccc(S(C)=O)cc4)c3c2)o1 (configuration not stated),Potency,[2],inactive
same,Potency,[3],inactive
same,Potency,[4],inactive
C=C(C)C(O)COc1ccc(CC(=O)O)cc1 (configuration not stated),Potency,[2],inactive
same,Potency,[3],inactive
same,Potency,[4],inactive
CC1OC(OC2C(OC3C(O[C@H]4CC[C@@]5(C)C(CC[C@]6(C)C5C(=O)CC5=C7CC(C)(C)CC(O)[C@]7(C)CC[C@]56C)C4(C)C)OC(C(=O)O)C(O)C3O)OCC(O)C2O)C(O)C(O)C1O (some centres not stated),outcome,[2],inactive [at 9.29 µM]
same,outcome,[1],inactive [at 9.29 µM]
same,Potency,[4],inactive
COc1cc(C2CC(=O)Nc3c2cc(Br)c2ccccc32)cc(OC)c1OC (configuration not stated),Potency,[2],inactive
same,Potency,[3],inactive
same,Potency,[4],inactive
C[C@@H]1O[C@@H](OC[C@H]2O[C@@H](OCc3ccccc3)[C@H](O)[C@@H](O)[C@@H]2O)[C@H](O)[C@H](O)[C@H]1O,Potency,[1],inactive
O=C(O)CCc1cc2ccoc2cc1O[C@@H]1O[C@H](CO)[C@@H](O)[C@H](O)[C@H]1O,Potency,[2],inactive
same,Potency,[3],inactive
same,Potency,[4],inactive
COc1cc(OC)cc(-c2ccc3c(-c4ccc(F)cc4)[nH]nc3n2)c1,Potency,[2],inactive
same,Potency,[3],inactive
same,Potency,[4],inactive
CC1CC2OCC3(O)CCC(O)C(C14CC(c1ccoc1)OC4=O)C23CO (configuration not stated),Potency,[1],inactive
CCCc1[nH]nc2c1C(c1cc(Cl)cc(Cl)c1O)C(C#N)=C(N)O2 (configuration not stated),Potency,[2],inactive
same,Potency,[4],inactive
CC1(C)CCC2(C(=O)O)CCC3(C)C(=CCC4C5(C)CCC(O)C(C)(CO)C5C(O)CC43C)C2C1 (configuration not stated),Potency,[1],inactive
CC1(C)OC(=O)C=C[C@@]2(C)C1CC(=O)[C@]1(C)C2CC[C@@]2(C)[C@H](c3ccoc3)OC(=O)[C@H]3O[C@]321 (some centres not stated),Potency,[2],inactive
same,Potency,[3],inactive
same,Potency,[4],inactive
C/C(=C\CC/C(C)=C/CC[C@]1(C)CCc2cc(O)cc(C)c2O1)CC/C=C(\C)C(=O)O,Potency,[1],inactive
same,Potency,[12],19.2 µM (active)
same,Potency,[6],3.83 µM (active)
same,Potency,[7],inactive
same,Potency,[3],8.91 µM (active)
same,Potency,[4],2.2 µM (active)
same,Potency,[8],1.92 µM (active)
same,Potency,[9],5.01 µM (active)
same,Potency,[10],2.51 µM (active)
same,outcome,[11],inactive
O=C(/C=C/c1ccc(O)c(O)c1)O[C@@H]1[C@@H](O)[C@H](OC2CCCCC2O)O[C@H](CO)[C@H]1O (some centres not stated),Potency,[1],inactive
C=C1C(O)C(O)C2(CC3C(C)=CCC4C(C)(C(=O)O)CCCC34C)OC2C1O (configuration not stated),Potency,[1],inactive
C=C1CCC2C(C)(C)CCC[C@]2(C)[C@H]1CC/C(C)=C/C(=O)O (some centres not stated),Potency,[1],inactive
same,Potency,[12],44.1 µM (active)
same,Potency,[5],39.3 µM (active)
same,Potency,[6],11.1 µM (active)
same,Potency,[3],3.55 µM (active)
same,Potency,[4],5.62 µM (active)
same,Potency,[8],4.94 µM (active)
same,Potency,[9],2 µM (active)
same,outcome,[11],inactive
